Tau fibril ThT – blocks human tau fibril formation measured by thioflavin T. P10636. recombinant tau K18 P301L, heparin-induced fibrillization, ThT fluorescence. Potency, µM (titrated, usually from 57.4 µM), actives largely listed as inhibitors. actives 2.1% (n = 270,000); also: nearly all actives have a fitted effect of over 55% in size
Target sequence (P10636 561-689 P618L limits assumed): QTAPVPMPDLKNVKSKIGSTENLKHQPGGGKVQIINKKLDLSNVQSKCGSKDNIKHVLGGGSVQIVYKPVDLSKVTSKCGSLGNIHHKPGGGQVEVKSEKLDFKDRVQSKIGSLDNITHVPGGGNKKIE
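Fibril formation assay: tau K18 P301L at 15 uM with trace Alexa 594 label, heparin inducer 20 uM, pH 7 sodium acetate buffer, 37 C for 6 hr; endpoint ThT signal.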
Tau fibril FP – inhibitors of human tau fibril formation; P10636; K18 P301L tau heparin fibrillization, Alexa594 FP, 6 h; Potency, µM (highest dose often 57.7 µM), actives largely listed as inhibitors; actives 0.39% (n = 280,000); AID 1468; also: nearly all actives have a fitted effect of over 55% in size
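Human tau K18 […] P301L fragment, 15 uM unlabeled plus 0.24 uM Alexa 594-labeled tau (final), with compound and 20 uM heparin in 100 mM sodium acetate pH 7; 6 hr at 37 C, then Alexa 594 FP read.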
G9a block – inhibitors of human histone lysine methyltransferase G9a | actives 8.8% (n = 350,000) | AID 504332 | G9a H3K9 monomethylation, AlphaScreen, 2 h | Potency, µM (top dose mostly 102 µM), usual class: inhibitors; also: nearly all actives have a fitted effect of over 75% in size
Target sequence (Q96KQ7 913-1193 limits assumed): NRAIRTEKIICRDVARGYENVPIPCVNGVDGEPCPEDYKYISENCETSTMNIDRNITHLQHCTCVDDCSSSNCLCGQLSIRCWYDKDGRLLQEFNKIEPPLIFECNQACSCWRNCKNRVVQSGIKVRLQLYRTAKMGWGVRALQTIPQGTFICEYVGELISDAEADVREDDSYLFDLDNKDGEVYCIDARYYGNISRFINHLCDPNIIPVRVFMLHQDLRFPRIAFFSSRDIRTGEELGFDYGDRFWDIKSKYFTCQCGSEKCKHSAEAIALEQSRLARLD
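Quantitative HTS format: methyltransferase activity on a biotin-tagged H3K9 peptide is measured by AlphaScreen, using a rabbit anti-monomethyl-H3K9 antibody with streptavidin donor and anti-IgG acceptor beads. Final levels are 20 nM enzyme, 500 nM peptide, 20 uM SAM; 2 h RT.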
Sfp inh – blocks B. subtilis Sfp PPTase activity; actives 3.5% (n = 310,000); Potency, µM, hits mostly inhibitors; Biochemical Sfp PPTase activity, qHTS;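 also: the enzyme is Sfp with the accession as filed and its product quenches rhodamine fluorescence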
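Sfp 15 nM + cpd, 15 min RT; start w/ rhodamine-CoA 5 uM, BHQ-2-YbbR 12.5 uM (final); 50 mM Hepes pH 7.6, 10 mM MgCl2, 0.01% NP-40, 0.01% BSA; read 525/598 nm at 0 and 30 min.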
Tau fluor cs – counter-screen for tau fibril formation inhibitors; tau K18 P301L Alexa594 fluorescence, heparin fibrillization; Potency, µM (doses to about 57.7 µM); actives 0.93% (n = 280,000); also: nearly all actives have a fitted effect of over 55% in size
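Human tau K18 P301L (15 uM unlabeled, 0.24 uM Alexa 594-labeled) in 100 mM sodium acetate pH 7 with 20 uM heparin, 6 hr at 37 C. ThT 30 uM added, 1 hr ambient; Alexa 594 FP and total fluorescence read at 555/632 nm.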
Coupling enz – inhibits coupling enzyme system, counter-screen for aldolase hits | coupling enzyme system counterscreen, AmpLite Red fluorescence | activity change, negative = inhibition, % at 58.2 µM, hits read low | actives 0.67% (n = 290,000) | AID 2472; in the data active = activity change below about -30%
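Compounds tested against the coupling enzymes alone at 57.5 uM final; readout was AmpLite Red fluorescence (525/598 nm) after 20 min at RT.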
Each line names hits and unclear results; the compound was inactive in the other large screens; ! = a repeat was not active; [ ] = remark or other dose. Hits are enriched below; roughly 11% of the tested compounds scored in any of these assays. Unless noted, calls follow the shape of the dose curve; as a rule, active = well fitted curve in the direction sought with a large enough effect; inconclusive = small, poorly fitted or top-dose-only effect, or another doubt; inactive = no such curve, though single readings can be large; an effect the other way counts as inactive or inconclusive.

Cc1ccc(NC(=O)CN(C)C(=O)c2cc(-c3ccco3)nc3ccccc23)cc1	G9a block 32µM (no result: Tau fibril ThT, Tau fibril FP, Sfp inh, Tau fluor cs, Coupling enz)
COc1ccc(C2c3[nH]c4ccccc4c3CCN2Cc2cccn2-c2ncccn2)cc1C (centres undefined)	Tau fibril ThT inconclusive, Sfp inh 56µM, Tau fluor cs inconclusive
CCn1c(COc2ccc(OC)cc2)nnc1SCc1nc2ccccc2c(=O)[nH]1	none
COc1ccc(NC(=O)CN(C)C(=O)c2ccc(NS(=O)(=O)c3ccc(F)cc3)cc2)cc1	none (no result: Tau fibril ThT, Tau fibril FP, Sfp inh, Tau fluor cs, Coupling enz)
O=C(Nc1ccccc1O)c1ccccc1O	G9a block inconclusive
CC(CCN1CCN(CCO)CC1)c1ccccc1 (centres undefined)	G9a block 7.9µM (no result: Tau fibril ThT, Tau fibril FP, Tau fluor cs)
Cc1ccn2c(NC3CCCC3)c(-c3ccccn3)nc2c1	G9a block inconclusive
COc1ccccc1N1CCN(Cc2ccsc2)CC1	Sfp inh inconclusive
COC(=O)CCCC1=CC2=CC(=O)C(C)(OC(=O)c3cccs3)C(=O)C2=CN1CCN1CCOCC1 (centres undefined)	Coupling enz -38!
CCN(CCCNC(=O)c1cc2cc3cc(OC)ccc3nc2s1)c1cccc(C)c1	Tau fibril ThT inconclusive, G9a block inconclusive, Tau fluor cs 4µM[quencher] (no result: Sfp inh, Coupling enz)
CCN(CC)c1ccc(C(=O)Nc2ccccc2)cc1[N+](=O)[O-]	Tau fibril ThT 15.8µM, G9a block inconclusive, Tau fluor cs inconclusive
CCOc1ccc(Nc2nc3c(S(=O)(=O)c4ccc(CC)cc4)nnn3c3ccc(Cl)cc23)cc1	Tau fibril FP inconclusive (no result: Sfp inh, Coupling enz)
O=C(c1cc([N+](=O)[O-])ccc1N1CCOCC1)N1CCN(c2ccc([N+](=O)[O-])cc2)CC1	G9a block 11µM (no result: Tau fibril ThT, Tau fibril FP, Sfp inh, Tau fluor cs, Coupling enz)
COc1ccc(NC(=O)COC(=O)Cc2ccccc2[N+](=O)[O-])cc1OC	none
COc1ccc2cc(C(=O)N3CCN(c4ccc(F)cc4)CC3)[nH]c2c1	G9a block 50µM (no result: Tau fibril ThT, Tau fibril FP, Tau fluor cs)
Cc1ccc(OCC(=O)Nc2nnc(S(=O)(=O)N3CCC(C)CC3)s2)cc1	G9a block 50µM (no result: Tau fibril ThT, Tau fibril FP, Tau fluor cs)
O=C(O)CSc1c2c(nc3cc(C(=O)NCCN4CCOCC4)ccc13)CCC2	G9a block inconclusive, Sfp inh 89.1µM
S=C1NC2(CCS1)Oc1ccccc1C1CC(c3ccccc3)=NN12 (centres undefined)	G9a block 50µM, Sfp inh inconclusive (no result: Tau fibril ThT)
CCOc1cc(/C=N/Nc2ccc(C(=O)O)cc2)ccc1OC(=O)c1ccccc1C	Tau fibril FP inconclusive, G9a block 35µM, Tau fluor cs 0.71µM[quencher] (no result: Tau fibril ThT)
COc1ccc(S(=O)(=O)Nc2cc3c(C(C)=O)c(C)oc3c3ccccc23)cc1	Sfp inh 45µM, Tau fluor cs inconclusive
CCc1ccc(/C=N/NC(=O)c2nnn(-c3nonc3N)c2CN2CCOCC2)cc1	G9a block inconclusive (no result: Tau fibril ThT, Tau fibril FP, Tau fluor cs, Coupling enz)
NS(=O)(=O)c1ccc(NC(=O)COC(=O)c2cn(-c3ccccc3)nc2-c2ccc(F)cc2)cc1	Tau fibril FP 13µM, Tau fluor cs inconclusive
O=C1c2ccccc2C(Nc2ccc(S(=O)(=O)N3CCOCC3)cc2)N1c1cccnc1 (centres undefined)	none
CN(C)CCNC(=O)c1ccc2c(c1)N(Cc1c(F)cccc1Cl)C(=O)c1ccccc1S2	G9a block 15.8µM (no result: Sfp inh, Coupling enz)
COc1cc2nc(Nc3ccc(C)c(C)c3)nc(N)c2cc1OC	Tau fibril FP inconclusive, Sfp inh inconclusive, Tau fluor cs inconclusive
N#CC1=C(O)CCCn2c1nc1ccccc1c2=O	none
N#Cc1cc2c(nc1SCc1nc3ccccc3[nH]1)CCC2	Tau fibril ThT 6.3µM, G9a block inconclusive, Sfp inh 56µM, Tau fluor cs inconclusive
Cc1cnc(NC(=O)[C@H](C)N2C(=O)C3CCCCC3C2=O)s1 (some centres undefined)	none
COC(=O)CCCC1=CC2=CC(=O)C(C)(OC(=O)c3cccs3)C(=O)C2=CN1c1ccccc1 (centres undefined)	none (no result: G9a block)
CC(=O)Nc1ccc(S(=O)(=O)Nc2nnc(Cc3ccc(Cl)cc3)s2)cc1	G9a block 22µM, Sfp inh inconclusive (no result: Tau fibril ThT, Tau fibril FP, Tau fluor cs)
COc1ccccc1N1CCN(Cc2ccc(OC)c(OC)c2OC)CC1	G9a block 10µM
COc1ccc(-n2c(=O)c(-c3ccc(Cl)cc3)nc3cnc(N4CCOCC4)nc32)cc1	none (no result: Tau fibril ThT, Tau fibril FP, Tau fluor cs)
O=c1c2c([nH]c3ccc(Br)cc13)CCCC2	G9a block inconclusive
Cc1ccc(S(=O)(=O)CCC(=O)Oc2ccc3c(C)cc(=O)oc3c2)cc1	G9a block 50.1µM (no result: Tau fibril ThT, Tau fibril FP, Sfp inh, Tau fluor cs, Coupling enz)
COc1ccc(S(=O)(=O)N2CCCCCC2)cc1C(=O)N(C)CC(=O)Nc1cc(C)ccc1C	none (no result: Tau fibril ThT, Tau fibril FP, Tau fluor cs, Coupling enz)
Cc1ccc2nc(NC(=O)CSc3cc(C)[nH]c(=O)n3)sc2c1	Tau fibril ThT inconclusive, Tau fibril FP inconclusive, G9a block inconclusive (no result: Sfp inh, Coupling enz)
Cc1ccc(CN2CCN(Cc3ccc4cccc(F)c4n3)CC2CCO)cc1 (centres undefined)	none (no result: Tau fibril ThT, Tau fibril FP, G9a block, Tau fluor cs)

From PubChem
